Assay outcomes from PubChem.
Hits are enriched below; roughly 4.2% of the tested compounds scored in any of these assays.
ALOX12 inh: inhibitors of human 12S-lipoxygenase ALOX12. P18054. purified 12hLO, xylenol orange hydroperoxide absorbance. Potency, µM (top dose mostly 108 µM), without a hit: at the top dose activity change, negative = inhibition, hits mostly inhibitors. 580,000 compounds, 1.1% hits
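Purified human 12hLO at 150 nM in 25 mM Hepes, 0.01% Triton X-100, pH 7.0, preincubated 15 min at room temperature with compound. Reaction started with 40 uM arachidonic acid, 30 min at room temperature. Hydroperoxide measured by Fe-xylenol orange, 573/405 nm absorbance ratio.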
VDR inh: blocks the human vitamin D receptor. P11473. AID 504847. VDR-SRC2-3 peptide fluorescence polarization, 2 h. 400,000 compounds, 0.93% hits. Potency, µM, for the others: max response, negative = inhibition, usual class: inhibitors
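Measured by FP: displacement of SRC2-3 coactivator peptide from VDR by library compounds, following a two-hour ambient incubation.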
Sfp PPTase inh: Sfp phosphopantetheinyl transferase inhibition; AID 1490; Q9F4F7; Biochemical Sfp PPTase activity, qHTS; Potency, µM, for the others: largest response in the series, negative = inhibition, most hits filed as inhibitors; 310,000 compounds, 3.5% hits;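 further: the enzyme is Sfp with the accession as filed and its product quenches rhodamine fluorescence; 0% = enzyme reaction without inhibitor and -100% = no enzyme wells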
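Buffer: 50 mM Hepes-Na pH 7.6, 10 mM MgCl2, 0.01% Nonidet P-40, 0.01% BSA. Enzyme 15 nM, pre-exposed to compound 15 min; substrates then added and fluorescence change tracked over 30 min.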
PLK1 PBD inh: inhibitors of human PLK1 polo-box domain binding. P53350. AID 720504. 360,000 compounds, 2.8% hits. Potency, µM, for inactives: max response, negative = inhibition, actives largely listed as inhibitors. Plk1 PBD binding of FITC phosphopeptide, fluorescence polarization; further: series mostly up to about 57 µM; nearly all actives have a fitted effect of over 65% in size
Target sequence (P53350 whole entry, looked up, the tested form may be a part): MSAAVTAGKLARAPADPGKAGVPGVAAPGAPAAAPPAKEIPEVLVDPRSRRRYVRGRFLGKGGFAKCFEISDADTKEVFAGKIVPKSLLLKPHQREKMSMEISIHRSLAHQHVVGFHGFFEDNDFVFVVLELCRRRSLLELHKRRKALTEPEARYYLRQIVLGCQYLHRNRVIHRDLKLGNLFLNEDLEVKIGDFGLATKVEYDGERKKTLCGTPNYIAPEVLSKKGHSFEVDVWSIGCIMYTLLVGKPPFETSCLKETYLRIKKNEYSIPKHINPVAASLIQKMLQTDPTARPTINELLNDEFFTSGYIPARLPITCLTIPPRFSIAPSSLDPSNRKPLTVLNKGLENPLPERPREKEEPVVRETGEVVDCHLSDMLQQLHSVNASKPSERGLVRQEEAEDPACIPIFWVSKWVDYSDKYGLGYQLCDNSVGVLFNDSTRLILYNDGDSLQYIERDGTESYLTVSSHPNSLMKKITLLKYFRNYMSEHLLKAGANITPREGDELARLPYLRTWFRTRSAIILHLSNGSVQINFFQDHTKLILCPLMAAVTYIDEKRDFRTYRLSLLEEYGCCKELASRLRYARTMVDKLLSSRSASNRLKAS
Numbers without * were called inactive; ? = inconclusive; / = no result given; ! = not confirmed by another sample; [ ] = dose if it differs, or a comment. The call rests on the fitted dose curve; in most records, active means well fitted curve in the direction sought with a large enough effect; inconclusive means small, poorly fitted or top-dose-only effect, or another doubt; inactive means no such curve, though single readings can be large; an effect the other way counts as inactive or inconclusive. Unless noted, on the % scale 0 is the no-effect control and ±100 the full control effect; potency means the concentration at half of the fitted maximal effect.

SMILES	ALOX12 inh	VDR inh	Sfp PPTase inh	PLK1 PBD inh
COc1ccc(C(=O)Nc2ccc(N3CCCC3)cc2)cc1	?	-7.3%	79.4µM*	?
COc1cc2ccccc2cc1C(=O)NC(=S)Nc1ccc(C(=O)O)cc1	29.0%	-1.5%	-24.3%	29.9µM*
Cn1c(=O)c(Nc2ccc(Cl)cc2)c2c3c(cccc31)C(=O)c1ccccc1-2	?	5.3%	-14.5%	13.4µM*
Cc1cccc(OCC(=O)N2CCC3(CC2)CN(c2ncccn2)CC3CO)c1 (stereo not given)	7.3%	/	/	/
COC(=O)c1c(C)[nH]c(/C=N/Nc2ccccc2)c1C	?	17.2%	-3.0%	-28.6%
Cc1cc(C(=O)CSc2ncccn2)c(C)n1Cc1ccco1	3.0%	12.6%	56.2µM*	-5.8%
CCN(Cc1ccccc1)C(=O)CCS(=O)(=O)c1ccc2c(c1)NC(=O)CO2	3.5%	-19.3%	8.6%	21.2µM*
Cc1ccc(CSc2nc3ccccc3c(=O)n2CCCC(=O)NCc2ccco2)cc1	-1.3%	7.3%	25.1µM*	-5.6%
O=C(COc1ccc(Br)cc1)Nc1nnc(-c2cccnc2)s1	34.9%	?	-4.4%	29.9µM*
COc1ccc(F)c(CN2CCC(CO)(Cc3cccc(C(F)(F)F)c3)CC2)c1	-2.9%	-19.0%	22.1%	-8.7%
CCOc1ccc(S(=O)(=O)Nc2ncn[nH]2)cc1	?	-4.8%	16.9%	-13.6%
CO/N=C(/C(=O)N[C@@H]1C(=O)N2C(C(=O)O)=CCS[C@H]12)c1csc(N)n1	/	35.5µM*	50.1µM*	/
FC(F)Sc1ccc(NC(=S)NC2CCCCC2)cc1	?	-13.7%	-8.4%	-18.4%
CN(C(=O)c1cn(C)c2ccccc12)c1ccc(Oc2cccnc2)cc1	0.5%	/	/	/
CCCCN(CC)c1ccc(NS(=O)(=O)c2ccc3c(c2)CCCC3)cc1C(=O)O	1.58µM*	/	/	/
Cc1ccc(-c2cc(C(=O)OCC(=O)NCC3CCCO3)c3ccccc3n2)o1 (stereo not given)	18.6%	/	/	/
CCC(=O)NC(=S)Nc1ccc(S(=O)(=O)NC2CCCCC2)cc1	?	0.4%	-6.7%	2.1%
CCc1ccc(C2NC(C(=O)O)CS2)cc1 (stereo not given)	/	/	-11.7%	/
O=c1c(-c2ccco2)nc2ccccc2n1C(c1ccccc1)c1nc2ccccc2[nH]1 (stereo not given)	17.8µM*	/	/	-18.1%
CCOC(=O)c1c(NC(=O)c2ccoc2C)sc(C(=O)N(C)C)c1C	4.1%	-1.7%	-8.7%	?
Cc1cc(C)cc(N2C(=O)CC(Cn3nc(C)cc3C)C2=O)c1 (stereo not given)	0.0%	0.3%	16.7%	-1.3%
O=c1cccccc1NCc1ccccc1	-7.5%	10.4%	22.4µM*	-9.1%
Cc1cc2cc(CNC(=O)c3cc4ccccc4o3)ccc2n1C	/	/	10.0%	/
O=C(O)c1ccc(CSc2nnc(-c3ccco3)n2-c2ccccc2)cc1	3.1%	-0.7%	-12.7%	2.8%
COc1ccc(CNC(=O)Cn2nc([N+](=O)[O-])c(Br)c2C)cc1	16.9%	-5.5%	-6.5%	-10.1%
SMILES	ALOX12 inh	VDR inh	Sfp PPTase inh	PLK1 PBD inh
O=C1COc2ccc(C(=O)CSc3nnc(-c4cccc(Cl)c4)o3)cc2N1	-6.1%	/	/	/
CCc1cc(=S)n2c([nH]c3ccccc32)c1C#N	/	?	44.7µM*	?
CNc1ccc(Br)cc(C(=O)/C=C/c2cccc(OC)c2OC)c1=O	?	-2.5%	12.6µM*	-8.0%
Cc1ccc(-c2cc(C(=O)N3CC(C)OC(C)C3)c3ccccc3n2)o1 (stereo not given)	?	-10.1%	/	-5.7%
COc1ccc(NC(=O)CSc2nnc(-c3cccs3)o2)cc1	-4.4%	2.8%	/	/
COc1ccc(OC)c(C2CCCN2CC(=O)N2CCN(c3ccccc3)CC2)c1 (stereo not given)	-14.8%	/	/	/
CC(=O)Nc1c([N+](=O)[O-])cc2[nH]c(=O)[nH]c2c1[N+](=O)[O-]	6.4%	4.9%	20µM*	?
O=C(c1ccc(Cl)cc1)N1CC(CO)C2(CCNCC2)C1 (stereo not given)	39.8µM*	/	/	/
O=C(/C=C/c1ccco1)N(Cc1cccs1)Cc1cccs1	8.91µM*	/	/	/
Cc1cc(C)c2c(c1)c1nnc(SCCN3CCOCC3)nc1n2C	16.2%	2.3%	4.3%	?
O=C(CCl)c1ccc2c(c1)CCN2C(=O)C1CCCCC1	-25.0%	44.7µM*	4.1%	0.752µM*
COc1ccc(CCNc2nc(-c3ccc(NC(C)=O)cc3)cs2)cc1OC	6.6%	-5.8%	-24.5%	-15.3%
Cc1cc2oc(=O)cc(CN3CCCCC3C)c2cc1C (stereo not given)	11.2µM*!	9.1%	-5.1%	-2.0%
CC1=Nc2cc(C(=O)NC3CCCC3)ccc2Sc2ccc(Br)cc21	0.5%	-0.4%	/	/
O=C(NC(=S)Nc1cc(S(=O)(=O)N2CCOCC2)ccc1O)c1ccco1	-15.5%	?	44.7µM*	11.9µM*
O=C1CC(=O)OC(c2ccc([N+](=O)[O-])cc2)O1	/	/	/	5.97µM*
CC[C@H]1CN(C(=O)c2cccnc2)CC[C@H]1CC(=O)NCc1ccc(OC)c(OC)c1	61.6%[176 µM]	/	/	/
CCCCC(=O)Nc1sc2c(c1C#N)CC(C)(C)OC2	-2.6%	79.4µM*	9.1%	26.7µM*
O=C1C=CC(=Nc2ccc(F)cc2)O1	-4.2%	79.4µM*	/	?
CC(=O)Nc1ccc(S(=O)(=O)Oc2ccc(C(=S)N3CCCCC3)cc2)cc1	?	?	-28.0%	?
C/C=C\C(=O)Nc1cccc(C2=NOC3(C2)C[C@H](C(N)=O)N(C(=O)/C=C/CC)C3)c1 (stereo not given in full)	?	6.9%	2.9%	7.2%
C=CCc1c(C)[nH]c2c(OC)cccc2c1=S	?	0.6%	12.6µM*	-2.4%
O=C(CCCSc1ccccc1)Nc1nc(-c2ccccn2)cs1	289.4%	?	-17.1%	21.2µM*
CCOc1ccc(NC(=O)CCSc2nc(-c3ccc4c(c3)OCO4)cc(C(F)(F)F)n2)cc1	-1.5%	-5.2%	/	/
CCN1C/C(=C/c2cccs2)c2nc3ccccc3c(C(=O)O)c2C1	?	15.0%	44.7µM*	-28.6%
SMILES	ALOX12 inh	VDR inh	Sfp PPTase inh	PLK1 PBD inh
Cc1cc(C)c2c(CN3CCCCC3C)cc(=O)oc2c1 (stereo not given)	?	-1.7%	-8.5%	-4.5%
O=C1Nc2cc(C(=O)NCCN3CCCCCC3)ccc2S/C1=C/c1ccccc1F	28.2µM*	/	/	-0.6%
CC(NC(=O)NNC(N)=S)(C(F)(F)F)C(F)(F)F	?	-10.4%	44.7µM*	-11.2%
Cc1cc(C)nc(NCC(O)CNc2ccccc2Cl)n1 (stereo not given)	39.8µM*	-4.0%	-9.2%	-0.1%
CCC(Cc1ccccc1)NC(=O)/C=C/c1ccco1 (stereo not given)	?	10.6%	56.2µM*	-28.9%
CCCC[C@@H]1Cc2[nH][nH]c(=O)c2[C@@H](c2ccc(Cl)cc2)O1	11.9%	/	/	-21.6%
O=C1CSC(c2ccccc2F)N1 (stereo not given)	0.0%	-1.9%	0.4%	-16.1%
